Source: the supplement of paper PMC12494721
Where a name gives a salt, the structure may show the parent alone.

Key:
Details in all cases: incubation time: 27 h, anaerobic, 37 °C;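 for the amine columns active = adjusted P below 0.05 in both replicates with a change the same way and a mean fold change under 0.8 or over 1.25; inactive = the rest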
[1] = tested on: Clostridium sporogenes DSM 1664; experiment: growth (OD595) fold change vs plate DMSO controls (fold change (ratio)); higher = more growth
Summary of the method: (§1)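 The measure reported is growth, taken as fold change against the median of DMSO controls on the same plate. Anaerobic mGAM cultures in 96-well plates (27 h, 37 °C) were read at 595 nm, blank-subtracted, corrected for compound background using 20 µM compound solutions in water, and multiplied by a calibration factor of 5 to give OD. Any fold change above 1.5 became NA, and 2 biological replicates were averaged.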

Escherichia coli IAI1 [2] = experiment: as above
Summary of the method: as §1

[3] = tested on: Klebsiella aerogenes DSM 30053; experiment: as above
Summary of the method: as §1

[4] = tested on: Ruminococcus gnavus DSM 108212; experiment: as above
Summary of the method: as §1

[5] = tested on: Klebsiella aerogenes DSM 30053; experiment: fold change of Histamine concentration vs plate DMSO controls (fold change (ratio)); higher = more amine produced, active = hit call of the paper (significant change in both replicates, either direction)
Summary of the method: (§2)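 Using LC–triple-quadrupole MS with dynamic MRM, amines were quantified against external calibration curves and corrected for drift within each batch. Samples were whole anaerobic mGAM cultures of four gut strains, grown 27 h at 37 °C from OD 0.1 before 1:1 dilution, extracted with cold acetonitrile/methanol containing 0.1% formic acid and centrifuged. Compounds were present at 20 µM final (sweeteners at 50 µM final). The numbers are fold changes versus plate DMSO controls, each the mean of 2 biological replicates.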

[6] = tested on: Clostridium sporogenes DSM 1664; experiment: fold change of Tryptamine concentration vs plate DMSO controls (fold change (ratio)); higher = more amine produced, active = hit call of the paper (significant change in both replicates, either direction)
Summary of the method: as §2

[7] = tested on: Ruminococcus gnavus DSM 108212; experiment: as above
Summary of the method: as §2

Escherichia coli IAI1 [8] = experiment: fold change of Putrescine concentration vs plate DMSO controls (fold change (ratio)); higher = more amine produced, active = hit call of the paper (significant change in both replicates, either direction)
Summary of the method: as §2

[9] = tested on: Klebsiella aerogenes DSM 30053; experiment: as above
Summary of the method: as §2

Escherichia coli IAI1 [10] = experiment: fold change of Cadaverine concentration vs plate DMSO controls (fold change (ratio)); higher = more amine produced, active = hit call of the paper (significant change in both replicates, either direction)
Summary of the method: as §2

[11] = tested on: Klebsiella aerogenes DSM 30053; experiment: as above
Summary of the method: as §2

[12] = tested on: Ruminococcus gnavus DSM 108212; experiment: fold change of 2-Phenylethylamine concentration vs plate DMSO controls (fold change (ratio)); higher = more amine produced, active = hit call of the paper (significant change in both replicates, either direction)
Summary of the method: as §2

| SMILES | growth [1] | growth (Escherichia coli IAI1 [2]) | growth [3] | growth [4] | fold change of Histamine concentration [5] | fold change of Tryptamine concentration [6] | fold change of Tryptamine concentration [7] | fold change of Putrescine concentration (Escherichia coli IAI1 [8]) | fold change of Putrescine concentration [9] | fold change of Cadaverine concentration (Escherichia coli IAI1 [10]) | fold change of Cadaverine concentration [11] | fold change of 2-Phenylethylamine concentration [12] |
| --- | --- | --- | --- | --- | --- | --- | --- | --- | --- | --- | --- | --- |
| CC(N)C12CC3CC(CC(C3)C1)C2 (stereo not drawn) [Rimantadine hydrochloride] (20 µM) | 0.858 | 0.975 | 0.955 | 0.786 | 1.01 (inactive) | 0.984 (inactive) | 1 (inactive) | 0.947 (inactive) | 1.01 (inactive) | 1.01 (inactive) | 0.994 (inactive) | 0.987 (inactive) |
| CN(C)c1ccc(O)c2c1C[C@H]1C[C@H]3[C@H](N(C)C)C(=O)C(C(N)=O)=C(O)[C@@]3(O)C(=O)C1=C2O [Minocycline hydrochloride] (20 µM) | 0.0113 | 0.0671 | 0.394 | 0.158 | 0.996 (inactive) | 0.0198 (active) | 0.14 (active) | 0.287 (active) | 0.866 (inactive) | 0.278 (active) | 0.681 (active) | 0.142 (active) |
| CCOC(=O)[C@H](CCc1ccccc1)N[C@@H](C)C(=O)N1Cc2ccccc2C[C@H]1C(=O)O [Quinapril hydrochloride] (20 µM) | 1.03 | 1.02 | 0.996 | 0.99 | 1.06 (inactive) | 1.07 (inactive) | 1.03 (inactive) | 1.09 (inactive) | 1.04 (inactive) | 0.999 (inactive) | 1.01 (inactive) | 1.03 (inactive) |
| Cc1ccc(Cl)c(Nc2ccccc2C(=O)O)c1Cl [Meclofenamic acid sodium salt monohydrate] (20 µM) | 1.01 | 0.972 | 1.16 | 1.12 | 0.916 (inactive) | 0.879 (inactive) | 0.959 (inactive) | 0.999 (inactive) | 0.977 (inactive) | 1.03 (inactive) | 1.03 (inactive) | 0.911 (inactive) |
| COc1cc([S+](C)[O-])ccc1-c1nc2cccnc2[nH]1 (stereo not drawn) [Sulmazole] (20 µM) | 0.885 | 0.999 | 0.98 | 1.1 | 0.922 (inactive) | 0.944 (inactive) | 1.19 (inactive) | 0.951 (inactive) | 0.952 (inactive) | 1.02 (inactive) | 1.05 (inactive) | 1.38 (inactive) |
| COC(=O)Nc1nc2cc(C(=O)c3ccccc3)ccc2[nH]1 [Mebendazole] (20 µM) | 1.04 | 1 | 1.11 | 0.629 | 0.962 (inactive) | 0.982 (inactive) | 1.01 (inactive) | 1.03 (inactive) | 0.987 (inactive) | 0.998 (inactive) | 1 (inactive) | 1.03 (inactive) |
| COc1ccc2c(c1)c(CC(=O)O)c(C)n2C(=O)c1ccc(Cl)cc1 [Indomethacin] (20 µM) | 0.988 | 1 | 1.02 | 1.04 | 0.997 (inactive) | 0.988 (inactive) | 0.981 (inactive) | 1.01 (inactive) | 1.01 (inactive) | 1 (inactive) | 0.989 (inactive) | 0.979 (inactive) |
| CC(=O)[C@@]1(O)CC[C@H]2[C@@H]3C[C@H](C)C4=CC(=O)C=C[C@]4(C)[C@@]3(F)[C@@H](O)C[C@@]21C [Fluorometholone] (20 µM) | 1.02 | 0.986 | 1.01 | 1.14 | 1.05 (inactive) | 1.05 (inactive) | 1.08 (inactive) | 0.992 (inactive) | 0.968 (inactive) | 0.957 (inactive) | 0.983 (inactive) | 1.14 (inactive) |
| CC[N+](C)(C)c1cccc(O)c1 [Edrophonium chloride] (20 µM) | 1.07 | 1.06 | 1.01 | 1.17 | 1.07 (inactive) | 0.998 (inactive) | 1.14 (inactive) | 1.01 (inactive) | 1.03 (inactive) | 0.919 (inactive) | 1 (inactive) | 1.11 (inactive) |
| CN1CCN(C2Cc3ccccc3Sc3ccc(Cl)cc32)CC1 (stereo not drawn) [Octoclothepin maleate salt] (20 µM) | 0.962 | 0.98 | 0.941 | 0.931 | 1.01 (inactive) | 1.05 (inactive) | 0.848 (inactive) | 1.06 (inactive) | 1 (inactive) | 1.1 (inactive) | 0.99 (inactive) | 0.992 (inactive) |
| [S] (20 µM) | 1.07 | 0.919 | 0.964 | 0.976 | 0.924 (inactive) | 0.999 (inactive) | 1.01 (inactive) | 1.02 (inactive) | 0.962 (inactive) | 0.951 (inactive) | 1 (inactive) | 1.02 (inactive) |
| Nc1nc(=O)c2c([nH]1)NC[C@@H](CNc1ccc(C(=O)N[C@@H](CCC(=O)O)C(=O)O)cc1)N2C=O [Folinic acid calcium salt] (20 µM) | 0.975 | 0.979 | 0.993 | 0.963 | 0.976 (inactive) | 1.02 (inactive) | 0.944 (inactive) | 1.05 (inactive) | 0.998 (inactive) | 0.962 (inactive) | 0.999 (inactive) | 0.882 (inactive) |
| CN1CCCCC1CCN1c2ccccc2Sc2ccc([S+](C)[O-])cc21 (stereo not drawn) [Mesoridazine besylate] (20 µM) | 1.12 | 0.991 | 0.974 | 0.756 | 1.1 (inactive) | 0.992 (inactive) | 1.02 (inactive) | 1 (inactive) | 1.02 (inactive) | 1.01 (inactive) | 0.978 (inactive) | 0.987 (inactive) |
| O=C(O)CCC(=O)Nc1ccc(S(=O)(=O)Nc2nccs2)cc1 [Succinylsulfathiazole] (20 µM) | 1.03 | 1.11 | 1.2 | 1.13 | 0.965 (inactive) | 0.988 (inactive) | 1.02 (inactive) | 1.04 (inactive) | 0.997 (inactive) | 0.991 (inactive) | 1.01 (inactive) | 1.02 (inactive) |
| Nc1nc(N)c2nc(-c3ccccc3)c(N)nc2n1 [Triamterene] (20 µM) | 1.09 | 0.967 | 0.969 | 1.25 | 1.05 (inactive) | 0.928 (inactive) | 0.966 (inactive) | 0.8 (inactive) | 1.01 (inactive) | 1.04 (inactive) | 0.988 (inactive) | 0.907 (inactive) |
| CCC1NC(=O)c2cc(S(N)(=O)=O)c(Cl)cc2N1 (stereo not drawn) [Quinethazone] (20 µM) | 0.978 | 0.894 | 0.838 | 0.755 | 1.02 (inactive) | 1.27 (inactive) | 1.1 (inactive) | 0.956 (inactive) | 0.92 (inactive) | 1.01 (inactive) | 1.19 (inactive) | 1.24 (inactive) |
| NC(=O)NC1NC(=O)NC1=O (stereo not drawn) [Allantoin] (20 µM) | 1.05 | 1.14 | 1 | 1.09 | 1.02 (inactive) | 1.11 (inactive) | 1.17 (inactive) | 1.1 (inactive) | 0.972 (inactive) | 0.983 (inactive) | 1.02 (inactive) | 1.05 (inactive) |
| N#C/C(=C1/SCC(c2ccccc2Cl)S1)n1ccnc1 (stereo not drawn) [Lanoconazole] (20 µM) | 0.991 | 0.983 | 1 | 1.1 | 0.945 (inactive) | 0.98 (inactive) | 0.982 (inactive) | 1.04 (inactive) | 1.01 (inactive) | 1.01 (inactive) | 1 (inactive) | 0.949 (inactive) |
| COC(=O)[C@H](Cc1ccccc1)NC(=O)[C@H](CC(=O)O)NCCCc1ccc(OC)c(O)c1 [Advantame] (50 µM) | 0.941 | 0.94 | 0.999 | 0.968 | 1 (inactive) | 0.973 (inactive) | 0.899 (inactive) | 0.932 (inactive) | 1.02 (inactive) | 1.04 (inactive) | 0.996 (inactive) | 0.9 (inactive) |
| CC(C)Nc1cccnc1N1CCN(C(=O)c2cc3cc(NS(C)(=O)=O)ccc3[nH]2)CC1 [Delavirdine] (20 µM) | 1.03 | 1.01 | 0.995 | 0.754 | 1.04 (inactive) | 0.965 (inactive) | 1.05 (inactive) | 0.984 (inactive) | 0.906 (inactive) | 1.04 (inactive) | 1.05 (inactive) | 1.04 (inactive) |
| CCN1CCC[C@H]1CNC(=O)c1c(O)c(Cl)cc(Cl)c1OC [Raclopride] (20 µM) | 1.03 | 1.25 | 0.996 | 0.999 | 0.961 (inactive) | 1.06 (inactive) | 1 (inactive) | 1.19 (inactive) | 0.97 (inactive) | 0.944 (inactive) | 0.983 (inactive) | 0.991 (inactive) |
| O=C(O)C[C@H](O)C[C@H](O)/C=C/c1c(C2CC2)nc2ccccc2c1-c1ccc(F)cc1 [Pitavastatin calcium] (20 µM) | 1.08 | 1.01 | 0.996 | 1.12 | 1.03 (inactive) | 0.992 (inactive) | 0.997 (inactive) | 1.01 (inactive) | 1.01 (inactive) | 1 (inactive) | 0.997 (inactive) | 1.04 (inactive) |
| CC(=O)[C@H]1CC[C@H]2[C@@H]3CCC4=CC(=O)CC[C@]4(C)[C@H]3CC[C@]12C [Progesterone] (20 µM) | 1.08 | 1.02 | 1.05 | 0.651 | 0.893 (inactive) | 1.04 (inactive) | 0.981 (inactive) | 1.07 (inactive) | 0.961 (inactive) | 1.03 (inactive) | 1.02 (inactive) | 0.95 (inactive) |
| OC(CCN1CCCCC1)(c1ccccc1)C1CCCCC1 (stereo not drawn) [Trihexyphenidyl-D,L hydrochloride] (20 µM) | 1.05 | 1.11 | 1.02 | 0.865 | 0.954 (inactive) | 1.01 (inactive) | 0.874 (inactive) | 1.17 (inactive) | 0.97 (inactive) | 0.697 (inactive) | 0.984 (inactive) | 0.92 (inactive) |
